We go through 28 compounds from PubChem BioAssay (NCATS).

Results filed as inconclusive are left out. Entries that show only a call come without a potency. Values without a mark were called inactive. Activity calls are given as the source filed them. Calls follow the shape of the dose curve; as a rule, active = well fitted inhibition curve with a large enough effect; inconclusive = small, poorly fitted or top-dose-only effect; inactive = flat fitted curve, though single readings scatter.

Chain of Calcium and integrin-binding protein 1 (Homo sapiens) (Q99828 whole entry, looked up): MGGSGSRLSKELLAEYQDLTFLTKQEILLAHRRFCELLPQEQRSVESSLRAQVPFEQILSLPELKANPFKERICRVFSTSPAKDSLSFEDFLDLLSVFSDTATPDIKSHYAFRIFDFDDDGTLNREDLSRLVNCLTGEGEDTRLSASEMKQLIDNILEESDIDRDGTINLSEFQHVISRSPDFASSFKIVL

The experiment concerns the target Calcium and integrin-binding protein 1 (Homo sapiens) (UniProt Q99828). Description: Primary qHTS for Identification of Calcium Integrin Binding Protein 1 (CIB1) Competitor (AID 1508620).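 Also: GST tagged CIB1 binding a fluorescein labelled alphaIIb integrin peptide tracer; top concentration of the series differs between compounds.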 The conditions noted are these: CIB1-GST / FITC-alphaIIb peptide fluorescence polarization; series mostly up to 57.7 µM. An outline of the steps:
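CIB1-GST (1 uM final) and compound incubated 15 min at room temperature before adding FITC-alphaIIb peptide tracer (100 nM final). Competition for binding read by fluorescence polarization (ex 480, em 540) after another 15 min at room temperature.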
Background: In qHTS, concentration-response curves come from the screen itself.
`CCC1CC2C(C)=CC3CCCCC3C2(C)C2(OC(=O)C(C)(O)OC2=O)O1` (stereo not drawn): the Potency entry is “inactive”.

Take `CO/N=C(/C(=O)N[C@@H]1C(=O)N2C(C(=O)O)=C(CSC(=O)c3ccco3)CS[C@H]12)c1csc(N)n1`: the Potency result was “inactive”. Take `CC(=O)OC1C(O)C(C)=C(CCC(C)CC(=O)O)C2(C)CCCC(C)(C)C12` (stereo not drawn): the Potency result was “inactive”. Take `N#Cc1ccc2[nH]c(O)c(-c3ccc(CN4CCOCC4)cn3)c2c1`: the Potency result was “inactive”. On the same count and under the same terms, the result for `COc1ccc(/C=C/C(=O)O[C@@H]2[C@@H](O)[C@H](C)O[C@@H](OC3C4C=COC(O[C@@H]5O[C@H](CO)[C@@H](O)[C@H](O)[C@H]5O)C4C4(CO)OC34)[C@@H]2O)cc1OC` (stereo partly drawn) reads “inactive”; that for `CC[C@H](C)/C=C(C)/C=C/C(=O)Cc1cc(O)c(C)c(O)c1C=O`, “inactive”.

Turning to `C[C@@H]1C[C@H](O)/C=C/[C@H](O)[C@@H](O)CC(=O)O1`, the Potency result was “inactive”. As to `COC1=Cc2c(nc3n(c2=O)C(C)C(=O)NC3(O)C(C)C)OC=C1` (stereo not drawn), the Potency result was “inactive”. On to `C[C@@H]1O[C@@H](O[C@@H]2[C@@H](O)[C@H](O[C@@H]3[C@@H](O)[C@@H](O)[C@H](O[C@H]4[C@H](OC(=O)[C@]56CCC(C)(C)C[C@H]5C5=CCC7[C@@]8(C)C[C@H](O)[C@H](O[C@@H]9O[C@H](C(=O)O)[C@@H](O)[C@H](O)[C@H]9O)[C@@](C)(CO)C8[C@H](O)C[C@@]7(C)[C@]5(C)CC6)OC[C@H](O)[C@@H]4O)O[C@H]3C)OC[C@H]2O)[C@H](O)[C@H](O)[C@H]1O` (stereo partly drawn), for which the activity change, negative = inhibition was 3.71% [at 12.4 µM]. As for `CCC[C@@H]1C[C@@H](C(=O)N[C@H](C(C)Cl)[C@H]2O[C@H](SC)[C@H](O)[C@@H](O)[C@H]2O)N(C)C1` (stereo partly drawn), the Potency result is “inactive”. On the same count and under the same terms, the result for `CC1=C2C=C(CO)C(CO)CCC2(C)CCC1=O` (stereo not drawn) reads “inactive”; that for `CC(O)C(O)/C=C/C=C/C(=O)O[C@@H]1C=C2COC(=O)[C@]2(O)[C@@]2(C)CCCC(C)(C)C12` (stereo partly drawn), “inactive”. On to `CC1(C)CCC(C)(C)c2cc([C@@H](O)C(=O)Nc3ccc(C(=O)O)cc3F)ccc21`, for which the Potency entry was “inactive”. The same measure, in the same setting: then `CC1(CO)CC[C@]2(C(=O)O[C@@H]3O[C@H](CO)[C@@H](O)[C@H](O)[C@H]3O)CC[C@]3(C)C(=CCC4[C@@]5(C)C[C@H](O)[C@H](O[C@@H]6OC[C@@H](O)[C@H](O)[C@H]6O)[C@@](C)(CO)C5CC[C@]43C)C2C1` (stereo partly drawn), with “inactive”. In the case of `CC(C)(O)C1=CCC23COC(C2)C(O)(C(=O)O)CCC13` (stereo not drawn), the Potency entry is “inactive”. Same read-out and setting: then `C[C@H]1CN(C[C@H](Cc2ccccc2)C(=O)NCC(=O)O)CC[C@@]1(C)c1cccc(O)c1`, with “inactive”; and `C=C1C[C@]23C[C@H]1CC[C@H]2[C@]1(C)CCC[C@@]2(CO)C(=O)O[C@H]([C@H]21)[C@@H]3O`, with “inactive”.

In the case of `C=C1CC2[C@]3(C)C(=C(O)C(=O)[C@@]2(C)[C@]2(C(=O)OC)C(=O)C(C)OC(=O)[C@@]12C)C(C)(C)C(=O)CC3O` (stereo partly drawn), the Potency entry is “inactive”. Same read-out and setting: then `COc1c(C)c(C(=O)c2ccc(N)c(C(=O)O)c2)n2ccccc12`, with “inactive”. For `C[C@@H]1O[C@@H](O[C@H]2[C@H](O)[C@@H](O)[C@H](OC[C@H]3O[C@@H](OC(=O)[C@]45CCC(C)(C)C[C@H]4C4=CCC6[C@@]7(C)C[C@H](O)[C@H](O[C@@H]8O[C@H](CO)[C@@H](O)[C@H](O)[C@H]8O)[C@@](C)(C(=O)O)C7CC[C@@]6(C)[C@]4(C)CC5)[C@H](O[C@@H]4O[C@H](CO)[C@@H](O)[C@H](O)[C@H]4O)[C@@H](O)[C@@H]3O)O[C@@H]2CO)[C@H](O)[C@H](O)[C@H]1O` (stereo partly drawn), the activity change, negative = inhibition is 0.065% [at 12.4 µM]. As to `CN(C)C/C=C/C(=O)Nc1ccc(C(=O)Nc2cccc(Nc3ncc(Cl)c(-c4c[nH]c5ccccc45)n3)c2)cc1`, the Potency result is “inactive”. Same read-out and setting: the result for `CC(C)NC[C@H](O)COc1ccc(CCOCC2CC2)cc1` reads “inactive”.

On to `O=C1NC(Cc2ccc(O)cc2)C(=O)N2CCCC12` (stereo not drawn), for which the Potency entry was “inactive”.

Take `CC1=C(C)C(=O)OC(C(C)C2C(O)CC3C4C5OC5C5(O)CC(OC6OC(CO)C(O)C(O)C6O)CC(O)C5(C)C4CCC32C)C1` (stereo not drawn): the Potency result is “inactive”. Still for that read-out and setting: the result for `O=C(O[C@@H]1O[C@H](CO)[C@@H](O)[C@H](O)[C@H]1O)c1c(O)cc(O)cc1/C=C/c1ccccc1` reads “inactive”; that for `CCOC(=O)c1ccnc(CNCC(=O)N(CC)CCN(C)C)c1`, “inactive”. As to `CC1(C)C(=O)C(C)(C)c2cc(C(=O)Nc3ccc(C(=O)O)cc3)ccc21`, the Potency result was “inactive”. With `COc1cc([C@H]2OC[C@]3(OC(C)=O)[C@@H](c4ccc(O[C@@H]5O[C@H](CO)[C@@H](O)[C@H](O)[C@H]5O)c(OC)c4)OC[C@H]23)ccc1O`, the Potency entry is “inactive”.
